AMA1-RON2 inh: inhibitors of Plasmodium falciparum AMA1-RON2 interaction. Potency, µM (series often up to 58.2 µM), most hits filed as inhibitors. AID 720542. hit rate 0.2% among 360,000. AlphaScreen AMA1-biotinylated RON2 peptide binding; also: nearly all actives have a fitted effect of over 45% in size
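AMA1 (3D7) with his tag at 25 nM final met compounds first, then biotinylated RON2 peptide at 25 nM; detection used donor plus acceptor beads, 10 µg/mL apiece, read by AlphaScreen after 30 min at room temperature.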
Pf growth 48h: inhibits P. falciparum growth in the first generation, 48 h. P. falciparum luciferase growth in erythrocytes, 48 h. Potency, µM (highest dose often 28.7 µM), most hits filed as inhibitors. hit rate 5.9% among 310,000. AID 504832
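Cell-based growth assay: transgenic P. falciparum expressing firefly luciferase, cultured in red cells within RPMI 1640 containing 0.5% w/v Albumax, 24 mM bicarbonate and gentamycin. A drop in luciferase activity indicates inhibition.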
Shiga inhibitor: blocks Shiga toxin action in Vero cells | inhibition, % at 38.7 µM | hit rate 9.2% among 290,000 | AID 2315 | Vero cells, Shiga toxin protein synthesis inhibition reporter; in the data active = inhibition mostly above about 28%, no sharp cut-off; inactive = mostly below about 43%
Pf growth 96h: inhibits malaria parasite growth, 96 h; P. falciparum luciferase reporter growth, 96 h; Potency, µM (doses to about 28.7 µM), hits mostly inhibitors; hit rate 6.9% among 320,000
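Cell-based qHTS: luciferase-tagged P. falciparum in erythrocytes (2% hematocrit, 0.05% parasitemia final) incubated with compounds for 96 hours, 37 C, 5% CO2; luciferase detection reagent then added and luminescence measured.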
CHX counter: affects cycloheximide protein synthesis inhibition readout, counter-screen. cell reporter, cycloheximide protein synthesis inhibition counterscreen. max response, %. hit rate 12% among 300,000. AID 2314; in the data active = max response mostly above about 13%, no sharp cut-off; inactive = mostly below about 14%; also: read at 38.3 µM for the half of the compounds with a filed dose
HCV inh: blocks hepatitis C virus; Huh7.5.1 HCVcc-Cre infection, luciferase reporter, 44 h; Potency, µM (titrated, usually from 41.8 µM), hits mostly inhibitors; hit rate 3.4% among 340,000; AID 651820
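HCVcc-Cre virus at an moi near 0.5 was added right after compound to cells cultured 4 h from seeding (1,000 cells/well). Luciferase activity was determined 44 h later, 15 min after substrate addition at RT.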
Each line names hits and unclear results; the compound was inactive in the other large screens; ! = a repeat was not active. Rows were chosen to be rich in hits. Some 21% of all compounds tested hit in one or more screens of this group. Unless noted, calls follow the shape of the dose curve; as a rule, active = well fitted curve in the direction sought with a large enough effect; inconclusive = small, poorly fitted or top-dose-only effect, or another doubt; inactive = no such curve, though single readings can be large; an effect the other way counts as inactive or inconclusive.

Cc1cccc(NCc2ccc(Br)cc2)n1	Shiga inhibitor 109.0, CHX counter 35.3
O=C(Nc1ccc2nn(-c3ccccc3)nc2c1)c1cccnc1	CHX counter 22.1, HCV inh inconclusive
Cc1cc(/C=C(/C#N)c2cccc(F)c2)c(C)n1-c1cccnc1	Pf growth 48h inconclusive, Shiga inhibitor 59, CHX counter 45, HCV inh inconclusive (no result: Pf growth 96h)
COc1ccc(N(CC(=O)N2CCN(Cc3ccccc3)CC2)S(=O)(=O)c2ccccc2)cc1	Pf growth 48h inconclusive, Pf growth 96h 5.9µM
O=C(Nc1ccccc1)C1=C[C@@H](c2ccccc2)C[C@@H](OCc2ccc(CO)cc2)O1	Shiga inhibitor 81, CHX counter 57
CC1CC(C)CN(C(=O)c2ccc(NS(=O)(=O)c3ccc4[nH]c(=O)[nH]c4c3)cc2)C1 (centres undefined)	Pf growth 48h inconclusive, Pf growth 96h inconclusive (no result: Shiga inhibitor, CHX counter)
O=S(=O)(Nc1ccccn1)c1ccc(C2CCCCC2)cc1	AMA1-RON2 inh inconclusive, Pf growth 96h 9.3µM
O=C(Nc1ncc2c(n1)CC(c1ccco1)CC2=O)c1ccccc1 (centres undefined)	none (no result: Pf growth 96h)
Cc1nc(C)c(-c2ccc(SCC(=O)Nc3ccc(C)c(Cl)c3)nn2)s1	none
CCN(CC)C(=O)c1sc2nc(N3CCOCC3)c3c(c2c1N)CCCC3	Pf growth 48h inconclusive, HCV inh inconclusive (no result: Pf growth 96h)
O=C(Nc1cccc(F)c1)c1c(O)c2ccccc2[nH]c1=O	Pf growth 96h inconclusive, CHX counter 23 (no result: Shiga inhibitor)
O=C(CSc1cccc[n+]1[O-])c1ccccc1Br	Pf growth 96h inconclusive
N#Cc1cccc(NC(=O)c2cc(C3CCCCN3S(=O)(=O)c3ccccc3)on2)c1 (centres undefined)	none (no result: Pf growth 48h, Shiga inhibitor, Pf growth 96h, CHX counter, HCV inh)
Fc1cccc(/C=N/Nc2ccc(Cl)nn2)c1	CHX counter 41
COc1cc(C2c3c(-c4cc(Cl)c(C)cc4O)n[nH]c3C(=O)N2Cc2cccnc2)ccc1O (centres undefined)	Pf growth 48h 8.28µM (no result: Pf growth 96h)
CCN1CCN(CCC(=O)Nc2ccc3c(c2)OCO3)CC1	Pf growth 96h inconclusive
CN1CCN(c2nc(-c3ccc(Cl)cc3)nc3ccccc23)CC1	Pf growth 96h inconclusive
CC1=CC(C)C2(COC(c3ccc[n+](C)c3)OC2)C(C)C1 (centres undefined)	Pf growth 48h inconclusive, Pf growth 96h 10µM
CCc1ccc(/C=C/C(=O)c2cc(Br)ccc(=O)c2O)cc1	Pf growth 48h inconclusive, HCV inh inconclusive (no result: Pf growth 96h)
CCCn1nnc(NC(=O)c2ccc3c(c2)OCO3)n1	Shiga inhibitor 89.2, CHX counter 53.6
COc1cc(/C=C2\SC(=S)N(NC(=O)c3ccccc3OC)C2=O)ccc1O	AMA1-RON2 inh inconclusive, CHX counter 17.2
O=C(CSc1ncnc2scc(-c3ccc(F)cc3)c12)c1ccc2c(c1)OCCO2	CHX counter 15.8, HCV inh inconclusive
Cc1ccccc1-c1ccc2c(c1)O[C@@H](CN(C)C(=O)Nc1ccc(C(F)(F)F)cc1)[C@H](C)CN([C@@H](C)CO)S2(=O)=O	none (no result: Pf growth 48h, Shiga inhibitor, Pf growth 96h, CHX counter, HCV inh)
O=C(O)C1=C(CSc2nnnn2CS(=O)(=O)O)CS[C@@H]2[C@H](NC(=O)[C@H](O)c3ccccc3)C(=O)N12	none (no result: AMA1-RON2 inh, Shiga inhibitor, CHX counter, HCV inh)
COC(=O)c1ccc(Nc2cc(C)nc3ncnn23)cc1	none
Nc1nc(Nc2ccccc2)nc(NC2CCCCC2)c1[N+](=O)[O-]	Pf growth 48h inconclusive, Pf growth 96h 13µM, HCV inh 10µM
COc1cccc(NC(=S)N2CCN(S(C)(=O)=O)CC2)c1	Pf growth 96h 4.1µM
Cc1ccc(-c2cc3nc(-c4ccccc4)cc(N)n3n2)cc1	Pf growth 48h inconclusive, Shiga inhibitor 82, CHX counter 38
CCOC(=O)N1CCC(NC(=O)c2ccc3nc4ccccc4c(=O)n3c2)CC1	Pf growth 48h inconclusive (no result: AMA1-RON2 inh, HCV inh)
COc1cc(/C=C2\SC(=Nc3ccccc3)N(CCc3c[nH]c4ccccc34)C2=O)ccc1OC(C)C(=O)O (centres undefined)	Pf growth 48h 10.4µM, Pf growth 96h 5.22µM, HCV inh inconclusive
CSc1ccccc1OCc1cc(C(=O)N(C)CCn2nc(C)cc2C)no1	Shiga inhibitor 29.7, CHX counter 31.2
CC(C)n1cc(NC(=O)COc2ccccc2Cl)cn1	Pf growth 96h inconclusive
CCc1ccc(/C=N/NC(=O)c2cc(C)on2)s1	Shiga inhibitor active, CHX counter 35
O=C(NCc1ccccc1)c1cc(-c2ccncc2)nc2ccccc12	Pf growth 48h inconclusive, Pf growth 96h inconclusive
N#Cc1c(-c2ccccc2)nc(SCC(=O)Nc2ccc(OC(F)(F)Cl)cc2)[nH]c1=O	Pf growth 96h 3.7µM
CCN(CC)c1nc(-c2ccc(C(=O)NN)cc2)nc(-c2ccc(C(=O)NN)cc2)n1	Pf growth 96h inconclusive (no result: Pf growth 48h)
COc1ccc(C(NCC(=O)NC(C)c2ccc(Cl)cc2)c2ccccc2)cc1 (centres undefined)	AMA1-RON2 inh inconclusive, HCV inh 11.2µM
CCC(/C=C1\Sc2ccc(OC)cc2N1CCO)=C\c1sc2ccc(OC)cc2[n+]1CCO	Pf growth 48h 0.59µM, Pf growth 96h 7.4µM, HCV inh 5µM
O=C(NCCc1ccccc1C(F)(F)F)C1CCC(=O)N(C2CC2)C1 (centres undefined)	none (no result: HCV inh)
Cc1ccc(S(=O)(=O)Nc2c(C)cc(C)nc2Cl)cc1	Pf growth 96h 2.62µM
O=C(Nc1ccc(N2CCOCC2)c(Cl)c1)c1ccc(F)cc1	Pf growth 48h inconclusive, Shiga inhibitor 18, CHX counter 31, HCV inh inconclusive
Cc1ccc(S(=O)(=O)N(CC(=O)NCCSc2ccccn2)c2ccccc2F)cc1	Pf growth 48h inconclusive, Pf growth 96h inconclusive
O=C(/C=C/c1ccccc1)Nc1ccc2c(c1)OCCO2	Pf growth 96h inconclusive, CHX counter 25
CC(Cn1cnc2ccccc21)C(=O)O (centres undefined)	none
Cc1nn(C)c(C)c1CNC(=O)c1cc2n(n1)C(C(F)(F)F)CC(c1cccs1)N2 (centres undefined)	Pf growth 96h 7.4µM, HCV inh inconclusive
CCCC[n+]1ccn(-c2nc3ccccc3nc2[N-]S(=O)(=O)c2ccccc2)c1	Pf growth 96h 14.7µM (no result: Pf growth 48h)
COc1ccc(C(=O)NC2CCCCC2)cc1OC1CCN(C(C)C)CC1	Pf growth 48h inconclusive, Pf growth 96h 6.6µM (no result: HCV inh)
O=C(CSc1ccc(-c2cccnc2)nn1)Nc1ccc(F)cc1F	Pf growth 96h inconclusive
O=C(COC(=O)c1ccc(Br)o1)Nc1ccc(N2CCOCC2)cc1	none (no result: Shiga inhibitor, CHX counter)
Cc1ccc(NC(=O)c2cncc(Br)c2)nc1	Shiga inhibitor 79, CHX counter 28
O=C(NCc1cccnc1)Nc1cccc(F)c1	none
Cc1ccc(Nc2nc(N)c3ccccc3n2)cc1C	Pf growth 48h inconclusive, Shiga inhibitor 36.7, Pf growth 96h inconclusive, CHX counter 20.3, HCV inh inconclusive
Cc1c(NC(=O)NC(=O)c2ccc(F)cc2)c(=O)n(-c2ccccc2)n1C	none
CC(=O)Nc1ccc(NC(=O)CSc2ccc(-c3cccnc3)nn2)cc1	Pf growth 48h inconclusive, Pf growth 96h inconclusive
CCCCc1ccc(NC(=O)C(C)CC)cc1 (centres undefined)	Shiga inhibitor 51, CHX counter 48
CC(=O)Nc1ccc(CN(C)c2c(C)nc3ccc(C(=O)N4CCN(C(C)=O)CC4)cn23)cc1	none (no result: Pf growth 48h, Shiga inhibitor, Pf growth 96h, CHX counter, HCV inh)
O=C(COc1ccccc1Cl)Nc1cc(Cl)ccc1O	Pf growth 48h inconclusive
